# Tested on: not listed separately
# Assay: binders of probe aFGF10 on microarray, primary screen, stem cell growth factor project, biochemical, small-molecule microarray, fluorescence 635/667 (AID 1071);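 further: score merges 667 nm spot intensity and signal to noise from triplicate slides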
# Conditions: higher = more signal
row,Compound,composite z-score
1,COc1ccc(C(O)C2C=CC3C(=O)NC(=O)C3N2Nc2ccccn2)c2ccccc12 (configuration not stated),0.246
2,C=C(COC)/C(=C/C[C@H](OC(=O)c1ccncc1)c1ccc(OCCO)cc1)c1cnc2ccccc2c1,0.97
3,C=C(C)C1C(=C)CN([C@H](CO)c2ccccc2)C1=O (some centres not stated),-0.205
4,C=CCC(OC(C)=O)[C@@H]1[C@@H](N(Cc2ccc(-c3cccc(C(F)(F)F)c3)o2)C(=O)Cc2ccc(F)cc2)c2cc(OCCCO)ccc2N1C(=O)Cc1ccc(OC)cc1 (some centres not stated),0.318
5,CC(C)c1ccc(NN2C(C(O)c3cc(C(F)(F)F)cc(C(F)(F)F)c3)C=CC3C(=O)N(c4ccccc4)C(=O)C32)cc1 (configuration not stated),0.13
6,COc1ccc([Si](C)(C)[C@H]2[C@H](CCn3cc([C@H](O)c4ccccc4)nn3)O[C@@]3(C(=O)N(Cc4cccc(N5CCOC5=O)c4)c4ccccc43)[C@@H]2C)cc1,0.29
7,Cc1ccc(S[C@]2(C(=O)NCC(C)C)CC(=O)N(Cc3cc(C(F)(F)F)cc(C(F)(F)F)c3)[C@@H]2c2ccc(CO)cc2I)cc1,-0.637

# Biological target: Neurogenic locus notch homolog protein 2 (Homo sapiens) (UniProt Q04721)
# Sequence (Q04721 whole entry, looked up): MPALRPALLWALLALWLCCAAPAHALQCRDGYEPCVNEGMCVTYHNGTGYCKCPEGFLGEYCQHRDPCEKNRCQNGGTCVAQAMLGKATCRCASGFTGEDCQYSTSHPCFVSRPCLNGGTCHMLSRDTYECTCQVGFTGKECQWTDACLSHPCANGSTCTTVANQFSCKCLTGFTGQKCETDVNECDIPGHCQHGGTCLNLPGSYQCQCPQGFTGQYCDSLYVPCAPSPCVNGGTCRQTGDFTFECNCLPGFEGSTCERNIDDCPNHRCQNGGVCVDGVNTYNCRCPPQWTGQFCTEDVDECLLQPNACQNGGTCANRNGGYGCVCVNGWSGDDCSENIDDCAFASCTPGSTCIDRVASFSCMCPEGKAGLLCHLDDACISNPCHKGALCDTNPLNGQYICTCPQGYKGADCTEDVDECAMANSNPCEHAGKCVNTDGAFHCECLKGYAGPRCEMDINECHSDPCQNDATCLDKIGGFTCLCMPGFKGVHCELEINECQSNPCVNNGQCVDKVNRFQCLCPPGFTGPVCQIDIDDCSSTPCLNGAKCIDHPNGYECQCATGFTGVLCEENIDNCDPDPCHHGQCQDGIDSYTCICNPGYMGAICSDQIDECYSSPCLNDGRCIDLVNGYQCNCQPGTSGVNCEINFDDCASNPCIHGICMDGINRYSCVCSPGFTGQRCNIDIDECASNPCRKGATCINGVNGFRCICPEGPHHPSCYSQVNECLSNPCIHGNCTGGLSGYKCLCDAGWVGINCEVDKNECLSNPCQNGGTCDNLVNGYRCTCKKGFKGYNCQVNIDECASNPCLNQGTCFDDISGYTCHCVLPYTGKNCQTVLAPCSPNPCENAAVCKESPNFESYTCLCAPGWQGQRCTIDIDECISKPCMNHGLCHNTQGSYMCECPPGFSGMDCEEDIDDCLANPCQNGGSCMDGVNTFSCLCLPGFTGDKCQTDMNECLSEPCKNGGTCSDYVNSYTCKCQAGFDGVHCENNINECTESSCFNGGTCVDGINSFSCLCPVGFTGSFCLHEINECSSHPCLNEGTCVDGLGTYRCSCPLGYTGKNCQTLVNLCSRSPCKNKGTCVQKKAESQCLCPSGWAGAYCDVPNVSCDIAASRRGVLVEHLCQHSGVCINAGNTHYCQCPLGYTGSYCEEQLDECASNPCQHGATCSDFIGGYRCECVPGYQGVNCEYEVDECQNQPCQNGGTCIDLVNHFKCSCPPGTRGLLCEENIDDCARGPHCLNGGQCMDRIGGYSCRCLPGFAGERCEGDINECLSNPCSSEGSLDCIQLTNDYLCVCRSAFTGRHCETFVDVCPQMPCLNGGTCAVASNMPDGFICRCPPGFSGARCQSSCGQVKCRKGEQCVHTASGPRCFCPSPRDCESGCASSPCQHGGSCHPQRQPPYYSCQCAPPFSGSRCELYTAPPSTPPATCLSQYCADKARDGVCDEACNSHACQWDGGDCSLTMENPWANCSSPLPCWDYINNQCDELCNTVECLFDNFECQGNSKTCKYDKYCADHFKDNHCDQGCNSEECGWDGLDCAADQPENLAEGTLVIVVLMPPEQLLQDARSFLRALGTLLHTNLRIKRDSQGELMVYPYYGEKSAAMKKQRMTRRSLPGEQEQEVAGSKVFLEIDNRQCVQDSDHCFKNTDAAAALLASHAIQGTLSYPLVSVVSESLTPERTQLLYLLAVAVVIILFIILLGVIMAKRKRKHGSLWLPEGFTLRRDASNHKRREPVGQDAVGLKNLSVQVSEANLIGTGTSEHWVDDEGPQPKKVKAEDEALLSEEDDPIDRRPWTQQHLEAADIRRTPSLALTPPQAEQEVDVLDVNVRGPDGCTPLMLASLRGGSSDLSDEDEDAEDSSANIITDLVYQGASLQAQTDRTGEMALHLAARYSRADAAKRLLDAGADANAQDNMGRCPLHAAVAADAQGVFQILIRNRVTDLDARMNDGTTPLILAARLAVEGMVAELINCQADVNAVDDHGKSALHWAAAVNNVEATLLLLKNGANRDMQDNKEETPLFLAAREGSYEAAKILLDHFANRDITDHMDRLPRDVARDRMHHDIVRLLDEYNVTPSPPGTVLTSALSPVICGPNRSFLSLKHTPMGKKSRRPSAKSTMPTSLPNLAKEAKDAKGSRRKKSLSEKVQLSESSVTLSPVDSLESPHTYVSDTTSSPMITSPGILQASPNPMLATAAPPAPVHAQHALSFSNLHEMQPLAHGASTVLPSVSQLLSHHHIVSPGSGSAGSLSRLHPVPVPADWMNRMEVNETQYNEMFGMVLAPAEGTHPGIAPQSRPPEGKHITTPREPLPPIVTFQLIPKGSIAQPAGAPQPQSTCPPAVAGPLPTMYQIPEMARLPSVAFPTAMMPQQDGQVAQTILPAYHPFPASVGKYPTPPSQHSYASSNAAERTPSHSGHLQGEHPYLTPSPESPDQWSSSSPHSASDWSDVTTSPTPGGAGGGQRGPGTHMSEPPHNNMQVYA
# Assay: Notch2 binders on small-molecule microarrays, primary screen, biochemical, small-molecule microarray, 635 nm fluorescence, stem cell growth factors (AID 1073)
# Conditions: Notch2 binding, higher = more signal
row,Compound,composite z-score
1,COCC(=C=CC[C@H](O)c1ccccc1OCCO)C[C@H](O)c1cc(Cl)cc(Cl)c1O,0.421
2,C=CCC(OC(C)=O)[C@@H]1[C@@H](N(Cc2ccc(-c3ccccc3)cc2)C(=O)Cc2ccc(F)cc2)c2cc(OCCCO)ccc2N1C(=O)c1ccc(-c2ccccc2)cc1 (some centres not stated),-0.305
3,COCCOC(=O)N1C(=O)[C@@]2(c3cc(C#CC4=CCCCC4)ccc31)[C@H](c1ccc(O)cc1)N1[C@H](c3ccccc3)[C@H](c3ccccc3)OC(=O)[C@H]1[C@@H]2C(N)=O,0.592
4,O=C1O[C@H](c2ccccc2)[C@H](c2ccccc2)N2[C@H]1[C@@H](C(=O)O)[C@]1(C(=O)Nc3ccc(C#CCCO)cc31)[C@H]2c1ccc(O)cc1,-0.665
5,O=C(NCc1ccccc1)[C@@]1(Cc2ccccc2)N=C(c2ccc(OCCCO)cc2)O[C@H]1c1ccccc1,1.56
6,CCOC(=O)C[C@H]1[C@H](OC(=O)c2cc3ccccc3oc2=O)[C@@H](NC(=O)Cc2ccc(OC)cc2)c2cc(OCCCO)ccc2N1C(=O)c1ccccc1,0.359
7,COc1ccc([Si](C)(C)[C@H]2[C@H](CCO)O[C@@]3(C(=O)N(C)c4c(Br)cc(C)cc43)[C@@H]2C)cc1,0.432
8,CN(C)C(=O)[C@@]1(Cc2ccccc2)N=C(c2ccc(OCCCO)cc2)O[C@H]1c1ccccc1N=[N+]=[N-],1.55
9,CC(=O)NCCCC[C@@H]1NC(=O)[C@@H]2C[C@H](C(=O)NCCCCCCNC(=O)CS)[C@H](c3cccc(OCCO)c3)N2C1=O,0.149
10,CN(C)CCCNC(=O)[C@@]1(C)c2ccccc2C(=O)N(Cc2cc(F)cc(C(F)(F)F)c2)[C@H]1c1ccc(CO)cc1,-1.23
11,O=C1C[C@]2(c3ccc([N+](=O)[O-])cc3)C(=O)N(CCN3CCOCC3)c3cc(CO)ccc3[C@H]2N1C1CCCCC1,-0.309
12,COC(=O)C=C(CC(O)c1cccc(Cl)c1)OC (configuration not stated),-0.0372
13,COc1ccc(CCN2C(=O)[C@@]3(c4ccc([N+](=O)[O-])cc4)CC(=O)N(C4CCCCC4)[C@@H]3c3ccc(CO)cc32)cc1,-0.0731
14,O=C1C2C=CC(C(O)C(c3ccccc3)c3ccccc3)N(n3cnnc3)C2C(=O)N1Cc1ccccc1 (configuration not stated),0.492
15,O=C1c2ccccc2[C@@]2(Cc3ccccc3N(CCN3CCOCC3)C2=O)[C@H](c2ccc(CO)cc2)N1Cc1ccccc1,-0.933
16,CC(C)(C)OC(=O)CC[C@]1(C(=O)NCC(O)CO)COC(c2ccc(OCCCO)cc2)=N1 (some centres not stated),1.13
17,CN1C(=O)[C@]2(Cc3ccccc3)N=C(c3ccc(OCCCO)cc3)O[C@@H]2c2ccccc21,0.826
18,O=C1OCCC/C=C\[C@H]2OC34C=CCN(Cn5nnc6ccccc65)C(=O)[C@H]3N(CCO)C(=O)[C@@H]4C12 (some centres not stated),-0.918

row,Compound,composite z-score
1,CC(C)C(=C=CC[C@@H](O)c1ccccc1OCCO)CCO,0.0761
2,N#Cc1ccc(NN2C(C(O)c3c(F)cccc3Cl)C=CC3C(=O)N(c4ccccc4)C(=O)C32)cc1 (configuration not stated),1.69
3,COC(=O)[C@@]1(Cc2ccccc2)[C@H]2c3cc(C(=O)N4CCCC4)n(Cc4cccc5ccccc45)c3C[C@H]2CN1C(=O)c1ccccc1,1.63
4,COCC(=C=CC[C@@H](O)c1ccccc1OCCO)C[C@@H](O)c1cc(Cl)cc(Cl)c1O,1.09
5,C=CCOC(=O)[C@@H]1[C@H]2C(=O)O[C@H](c3ccccc3)[C@H](c3ccccc3)N2[C@H](c2ccc(OCCOC(=O)[C@@H]3C[C@@H]4C(=O)N[C@@H](Cc5ccccc5)C(=O)N4[C@@H]3c3ccc(O)cc3)cc2)[C@@]12C(=O)Nc1ccc(I)cc12,0.825
6,C[C@@H]1ON(c2cccc(C(=O)OC(C)(C)C)c2)[C@H](c2ccc(Br)cc2)[C@H]1C(=O)N1C(=O)OC[C@H]1Cc1ccccc1,1.37
7,O=C1OCCC=C[C@H]2OC34C=CCN(CCN5CCOCC5)C(=O)[C@H]3N(CCCCCCO)C(=O)[C@@H]4C12 (some centres not stated),-0.849
8,C=CC[C@@]1(C(N)=O)N=C(c2ccc(OCCCO)cc2)O[C@@H]1c1ccccc1CN=[N+]=[N-],0.77
9,C=CCOC(=O)[C@H]1[C@@H]2C(=O)O[C@@H](c3ccccc3)[C@@H](c3ccccc3)N2[C@@H](c2ccc(OCCOC(=O)[C@H]3C[C@H]4C(=O)N[C@@H](CC(C)C)C(=O)N4[C@H]3c3ccc(O)cc3)cc2)[C@]12C(=O)Nc1ccc(I)cc12,0.82
10,CCCCN1CC=CC23O[C@@H]4/C=C\CCC(C)OC(=O)C4[C@H]2C(=O)N(CCCCCO)[C@@H]3C1=O (some centres not stated),-0.784
11,COc1ccc(C(O)C2C=CC3C(=O)NC(=O)C3N2Nc2ccccn2)c2ccccc12 (configuration not stated),0.388
12,C=C(COC)/C(=C/C[C@H](OC(=O)c1ccncc1)c1ccc(OCCO)cc1)c1cnc2ccccc2c1,1.57
13,C=C(C)C1C(=C)CN([C@H](CO)c2ccccc2)C1=O (some centres not stated),-0.725
14,C=CCC(OC(C)=O)[C@@H]1[C@@H](N(Cc2ccc(-c3cccc(C(F)(F)F)c3)o2)C(=O)Cc2ccc(F)cc2)c2cc(OCCCO)ccc2N1C(=O)Cc1ccc(OC)cc1 (some centres not stated),-0.944
15,CC(C)c1ccc(NN2C(C(O)c3cc(C(F)(F)F)cc(C(F)(F)F)c3)C=CC3C(=O)N(c4ccccc4)C(=O)C32)cc1 (configuration not stated),1.24
16,COc1ccc([Si](C)(C)[C@H]2[C@H](CCn3cc([C@H](O)c4ccccc4)nn3)O[C@@]3(C(=O)N(Cc4cccc(N5CCOC5=O)c4)c4ccccc43)[C@@H]2C)cc1,0.401
17,Cc1ccc(S[C@]2(C(=O)NCC(C)C)CC(=O)N(Cc3cc(C(F)(F)F)cc(C(F)(F)F)c3)[C@@H]2c2ccc(CO)cc2I)cc1,-1.1

# Source: PubChem BioAssay
